Source: PubChem (National Center for Advancing Translational Sciences (NCATS))
The full list was thinned out, with hits kept by preference.
Pf Dd2 growth: blocks in vitro growth of P. falciparum Dd2. P. falciparum Dd2 growth, SYBR Green, 72 h. Potency, µM (series often up to 28.9 µM), hits mostly inhibitors. hit rate 4.3% among 120,000. AID 1347417; active = well fitted inhibition curve with a large enough effect; also: nearly all actives have a fitted effect of over 65% in size
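Infected erythrocytes (Dd2, 0.3% parasitemia, 2.5% hematocrit final) are added to compound in RPMI-1640/Albumax II medium, grown 72 h at 37C in low oxygen, then lysed with saponin/Triton-X containing SYBR Green and read by fluorescence.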
Of the large screens only hits and unclear results are named; the others gave an inactive call.

CCOc1ccccc1CNCc1cccn1-c1nnc(N2CCN(c3ccccc3)CC2)s1	Pf Dd2 growth 7.08µM
CCCN1CCN(C(=O)c2ccc3c(c2)n(Cc2ccc(F)cc2)c(=O)c2ccnn23)CC1	none
O=C(NCC1CCOCC1)C1c2ccccc2C(=O)N(Cc2ccccc2)C12CCCC2 (stereo not given)	none
CCNC(=O)N1CCCCCNC(=O)[C@@H]2CCC[C@@H]21	none
CC1(CNC(=O)C2COc3ccccc3O2)CCOCC1 (stereo not given)	none
CC(=O)N1Cc2ccccc2CC2(CCCN2Cc2ccccc2)C1 (stereo not given)	none
CCc1cccc(-n2nnnc2N2CCN(C(=O)NC(C)c3ccccc3)CC2)c1 (stereo not given)	none
COc1ccc(CCNC(=O)CCCn2c(=O)c3ccccc3n(CC(=O)Nc3cccc(C)c3)c2=O)cc1OC	Pf Dd2 growth 10µM
COc1cccc(NC(=O)Cn2cc(C(=O)c3ccc(C)cc3)c(=O)c3cc(OC)ccc32)c1	none
CC(C)NC(=O)N1Cc2[nH]cnc2C[C@H]1c1nc(-c2ccccc2)no1	none
COc1ccc(C(=O)N2CCC3(CC2)CCN(Cc2cccs2)c2ccccc2O3)cc1	none
CCc1cccc(-n2nnnc2N2CCN(C(=O)Nc3ccc(C)c(Cl)c3)CC2)c1	none
COc1ccc(Nc2c(-c3ccc(N4CCOCC4)cc3)nc3ncccn23)cc1OC	none
C[C@@H](NCc1ccc(F)cc1)c1onc(-c2ccc(Cl)cc2)c1C(=O)O	none
O=C(NCCN1CCCOC1=O)c1ccc2nc(C3CCCCC3)oc2c1	none
O=C(NC1CCN(c2cc(-c3cccs3)[nH]n2)C1)c1ccncc1 (stereo not given)	none
CC(=O)Nc1ccc2c(c1)S(=O)(=O)N=C(CC(C)C)N2CC(C)C	Pf Dd2 growth 3.98µM
Cc1cnc(CC2CCN(S(=O)(=O)c3ccc4c(c3)CCC4)CC2)n1CC1CC1	none
Cc1ccc(-c2cc(C(=O)N3CCC(Cc4nncn4C(C)C)CC3)c3ccccc3n2)cc1C	Pf Dd2 growth 5.01µM
COCCOC1CCOC2(CCN(C(=O)c3nccc4ccccc34)CC2)C1 (stereo not given)	none
CS(=O)(=O)N(C1CC1)C1CCOC2(CCN(C(=O)c3ccccc3F)CC2)C1 (stereo not given)	none
Cc1ccc(CNC(=O)CN(c2ccc(C)cc2)S(=O)(=O)c2c(C)nn(C)c2C)cc1	none
O=C(NCc1ccc(F)cc1)N1CCC(c2noc(-c3ccncc3)n2)C1 (stereo not given)	none
O[C@@H]1CC(CNCc2ccc(F)cc2)(COc2ccc(C(F)(F)F)cn2)C[C@@H]1O (stereo not given in full)	Pf Dd2 growth 4µM
CCc1ccccc1NC(=O)N(C)CC1CCOC1 (stereo not given)	none
COc1cccc(CN2CCCC(O)(CN3CCC4(CC3)OCCO4)C2=O)c1 (stereo not given)	none
Cc1cccc(-c2noc([C@@H]3Cc4nc[nH]c4CN3C(=O)Nc3cccc(C#N)c3)n2)c1	none
CCc1n[nH]c(CC2CCN(C(=O)C3CC3)CC2)n1	none
O=c1c2c(CO)c(-c3ccc(F)cc3)nn2ccn1CCOc1ccccc1	none
Cc1cccc(-c2nc(C3CC(=O)N(c4ccc(F)c(Cl)c4)C3)no2)c1 (stereo not given)	none
CCCN(CCC)C(=O)C1CCN(c2ncnc3c2nc2n3CCCCC2)CC1	none
NCC1(N2CCCC2)CCCCC1	none
O=C(C1CC1)N1CCC(OC2CCN(Cc3cccnc3)CC2)CC1	none
O=C(c1nc(-c2ccc(F)cc2)c2cnccn12)N1CCCC1	Pf Dd2 growth 6.3µM
COCCNC(=O)c1cc(C2CC2)nc2c1c(C1CCCNC1)nn2C (stereo not given)	none
COc1ccc(C(=O)N[C@@H]2CCC[C@@H]2C(=O)N2CCN(c3ccccc3F)CC2)cc1	Pf Dd2 growth 10µM
Cn1nccc1C(=O)N1CCC2(CC1)CC(Cc1nc(C3CC3)no1)CCO2 (stereo not given)	none
CNC(=O)[C@@H]1C[C@@H](n2cc(CN(C)C(=O)Nc3ccc(F)cc3)nn2)CN1	none
COc1ccccc1NC(=O)c1c(NC(=O)c2cccs2)sc2c1CCC(C(C)(C)C)C2 (stereo not given)	none
O=C(COc1ccc(F)cc1)N1CCC2(CC1)NC(=O)N(c1ccc(F)cc1)N2	none
COc1ccc(CCNC(=O)Cn2cc(C(=O)c3ccc(F)cc3)c(=O)c3ccc(C)nc32)cc1OC	none
O=C(N[C@@H]1CCOC[C@H]1Oc1cccc(F)c1)c1cnc2c(c1)CCC2	none
CCOc1ccc(C(=O)N2CCC(c3n[nH]c(=O)n3-c3ccc(C)cc3)CC2)cc1	none
COCCOC1CN(C2CCN(Cc3ccncc3)CC2)C12CCCCC2 (stereo not given)	none
CCn1c(=O)n(CC)c2cc(N3CCCCC3)c(NC(=O)Nc3ccccc3Cl)cc21	Pf Dd2 growth 10µM
O=C1CCC2(CCNCC2)CCN1Cc1ccccc1	none
CN(C)c1ccc(C(=O)NC[C@H]2O[C@@H](CO)[C@@H](O)[C@H]2N2CCN(c3ccccc3)CC2)cc1	none
CCCCCC(=O)Nc1nc2c(s1)C[C@@H]1[C@](C)(CO)[C@H](O)CC[C@@]1(C)[C@@H]2CC(=O)N[C@H](C)c1ccccc1	Pf Dd2 growth 5µM
CCOc1ccc(C(=O)NCCn2ccn3nc(-c4ccc(OC)cc4)cc3c2=O)cc1	none
COc1ccc(C(=O)N[C@@H]2CCC[C@@H]2C(=O)N2CCN(c3cc(C)ccc3C)CC2)cn1	Pf Dd2 growth 10µM
CN1CCC(N2CCC(O)(c3csc(CN4CCc5ccccc5C4)n3)CC2)CC1	none
O=C(c1cocn1)N1CCNc2cnc(Nc3cccc(C(F)(F)F)c3)nc2C1	none
COCCNC(=O)Cn1cnc2sc(C)c(S(=O)(=O)N3CCN(c4ccccc4OC)CC3)c2c1=O	none
Cc1cccc(NC(=O)CSc2nc3c([nH]c4ccccc43)c(=O)n2C)c1C	none
O=C1c2[nH]nc(-c3ccccc3O)c2C(c2ccccc2F)N1Cc1cccnc1 (stereo not given)	none
CCN(CC)C(=O)C(NC(=O)c1ccc(C)cc1)C1CCN(C(=O)c2cccc(OC)c2)CC1 (stereo not given)	Pf Dd2 growth 4.5µM
Cc1ccc(Cn2c(=O)n(CC3CCC(C(=O)N4CCC(C)CC4)CC3)c(=O)c3sccc32)cc1 (stereo not given)	none
CCc1ccc(C2CC(=O)Nc3c2c(C)nn3-c2nc(C)cc(C)n2)cc1 (stereo not given)	Pf Dd2 growth 11.2µM
COc1ccc(C(=O)N2CCCCC2c2nc(CCOc3cccc(C)c3)no2)cn1 (stereo not given)	none
O=C(c1cccc(F)c1)N1CCC(Oc2cccnc2)C1 (stereo not given)	none
Cc1noc(-c2cccn3c(CNC(=O)c4ccccc4)nnc23)n1	none
Cc1ccc(-n2c(C3CCN(C(=O)COc4ccc(Cl)cc4)CC3)n[nH]c2=O)cc1	Pf Dd2 growth 0.89µM
CCc1noc(-c2ccn3c(CNC(=O)CCCc4ccccc4)nnc3c2)n1	none
Cc1ccc(CN2CCC(CNc3ncnc4onc(-c5ccc(Cl)cc5)c34)CC2)cc1	Pf Dd2 growth 3.2µM
